Records with an inconclusive call do not appear. A call without a number means that no potency is given here. The source made the active and inactive calls. Calls come from the whole dose curve; as a rule, active = well fitted curve in the direction sought with a large enough effect; inconclusive = small, poorly fitted or top-dose-only effect, or another doubt; inactive = no such curve, though single readings can be large; an effect the other way counts as inactive or inconclusive.

A short description of the first test: qHTS of pediatric cancer cell lines to identify multiple opportunities for drug repurposing: Primary screen for TC32 cells (AID 1347089). Note: nearly all actives have a fitted effect of over 60% in size. The conditions noted are these: TC32 Ewing sarcoma viability, CellTiter-Glo luminescence, 48 h; series mostly up to 45.8 µM. In a few lines: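 qHTS, TC32, 48 h drug treatment, CellTiter-Glo luminescence as a proxy for metabolically active cells; primary top concentration 46 µM (MIPE 11-pt, NPC 8-pt); confirmatory 11-pt.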
Turning to `C[C@]12Cc3nonc3C[C@@H]1CC[C@@H]1[C@@H]2CC[C@@]2(C)[C@H]1CC[C@]2(C)O`, the Potency result was “inactive”.
The same measure, in the same setting: next, `O=C(N[C@@H]1N=C(c2ccccc2F)c2cccc3c2N(CC3)C1=O)c1cc2ccccc2[nH]1`: “inactive”; `CN(C)C(=O)Oc1cc(OC(=O)N(C)C)cc(C(O)CNC(C)(C)C)c1` (centres undefined): “inactive”; `CCC(=O)C(CCN(C)C)(c1ccccc1)c1ccccc1`: “inactive”.

The next test can be described thus: qHTS of pediatric cancer cell lines to identify multiple opportunities for drug repurposing: Primary screen for DAOY cells (AID 1347090). Note: nearly all actives have a fitted effect of over 55% in size. The conditions noted are these: DAOY medulloblastoma viability, CellTiter-Glo luminescence, 48 h; series mostly up to 46 µM. In a few lines:
(§1)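 Viability measured as metabolically active cells via CellTiter-Glo luminescence following 48 hours of compound exposure, 11-point dilutions in confirmatory testing. 500-1,000 cells/well plated 5 hours before dosing; controls were DMSO and 2.3 µM bortezomib.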
For the molecule `C[C@]12Cc3nonc3C[C@@H]1CC[C@@H]1[C@@H]2CC[C@@]2(C)[C@H]1CC[C@]2(C)O`, the Potency result is “inactive”.
For `CN(C)C(=O)Oc1cc(OC(=O)N(C)C)cc(C(O)CNC(C)(C)C)c1` (centres undefined), the Potency result was “inactive”.
Same read-out and setting: the entry for `CCC(=O)C(CCN(C)C)(c1ccccc1)c1ccccc1` is “inactive”.

A short description of the next test: qHTS of pediatric cancer cell lines to identify multiple opportunities for drug repurposing: Primary screen for SJ-GBM2 cells (AID 1347091). Note: potency is the fitted concentration of half-maximal effect. The following applies: SJ-GBM2 viability, CellTiter-Glo luminescence, 48 h; series mostly up to 46 µM. A digest of the protocol: as §1
For `O=C(N[C@@H]1N=C(c2ccccc2F)c2cccc3c2N(CC3)C1=O)c1cc2ccccc2[nH]1`, the Potency entry is “inactive”.
The same measure, in the same setting: next, `CN(C)C(=O)Oc1cc(OC(=O)N(C)C)cc(C(O)CNC(C)(C)C)c1` (centres undefined): “inactive”; `Cc1nnc2n1-c1sc(CCc3ccc(CC(C)C)cc3)cc1C(c1ccccc1Cl)=NC2C` (centres undefined): 26.6 µM (active).
Take `CCC(=O)C(CCN(C)C)(c1ccccc1)c1ccccc1`: the Potency result is “inactive”.

The next test in a line: qHTS of pediatric cancer cell lines to identify multiple opportunities for drug repurposing: Primary screen for BT-37 cells (AID 1347094). The conditions noted are these: BT-37 viability, CellTiter-Glo luminescence, 48 h; series mostly up to 57.3 µM. A digest of the protocol: (§2)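 Primary screen of approved and investigational compounds on cells in growth media at 37 degrees C, 5% CO2. MIPE set at 11-point and NPC set at 8-point dilutions; viability scored by ATP-based luminescence at 48 hours.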
With `O=C(N[C@@H]1N=C(c2ccccc2F)c2cccc3c2N(CC3)C1=O)c1cc2ccccc2[nH]1`, the Potency result is “inactive”.
Take `CN(C)C(=O)Oc1cc(OC(=O)N(C)C)cc(C(O)CNC(C)(C)C)c1` (centres undefined): the Potency result is “inactive”.
With `CCC(=O)C(CCN(C)C)(c1ccccc1)c1ccccc1`, the Potency result was “inactive”.

A further test can be described thus: qHTS of pediatric cancer cell lines to identify multiple opportunities for drug repurposing: Primary screen for NB-EBc1 cells (AID 1347095). The following applies: NB-EBc1 neuroblastoma viability, CellTiter-Glo luminescence, 48 h; series mostly up to 46 µM. In a few lines:
as §2
(In general: qHTS replaces the single test concentration by a dilution series.)
For the molecule `O=C(N[C@@H]1N=C(c2ccccc2F)c2cccc3c2N(CC3)C1=O)c1cc2ccccc2[nH]1`, the Potency entry is “inactive”.
Regarding `CN(C)C(=O)Oc1cc(OC(=O)N(C)C)cc(C(O)CNC(C)(C)C)c1` (centres undefined), the Potency entry was “inactive”.
On the same count and under the same terms, the entry for `CCC(=O)C(CCN(C)C)(c1ccccc1)c1ccccc1` is “inactive”.

The next test is described as follows: qHTS of pediatric cancer cell lines to identify multiple opportunities for drug repurposing: Primary screen for U-2 OS cells (AID 1347096). Note: nearly all actives have a fitted effect of over 50% in size. The following applies: U-2 OS viability, CellTiter-Glo luminescence, 48 h; series mostly up to 46 µM. In a few lines: (§3)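 Viability after 48 h compound treatment at 37C, 500-1,000 cells/well, read as ATP luminescence with CellTiter-Glo. Primary screens used 11-point (MIPE, 0.78 nM-46 µM) or 8-point (NPC, 0.59 nM-46 µM) final concentrations; follow-up screens used 11-point dilutions.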
For the molecule `C[C@]12Cc3nonc3C[C@@H]1CC[C@@H]1[C@@H]2CC[C@@]2(C)[C@H]1CC[C@]2(C)O`, the Potency entry is “inactive”.
Take `O=C(N[C@@H]1N=C(c2ccccc2F)c2cccc3c2N(CC3)C1=O)c1cc2ccccc2[nH]1`: the Potency entry is “inactive”.
The same measure, in the same setting: the entry for `CN(C)C(=O)Oc1cc(OC(=O)N(C)C)cc(C(O)CNC(C)(C)C)c1` (centres undefined) is “inactive”.
Still for that read-out and setting: next, `CCC(=O)C(CCN(C)C)(c1ccccc1)c1ccccc1`: “inactive”.

A short description of the next test: qHTS of pediatric cancer cell lines to identify multiple opportunities for drug repurposing: Primary screen for NB1643 cells (AID 1347099). Note: nearly all actives have a fitted effect of over 50% in size. The conditions noted are these: NB1643 neuroblastoma viability, CellTiter-Glo luminescence, 48 h; series mostly up to 46 µM. A digest of the protocol:
as §2
On to `C[C@]12Cc3nonc3C[C@@H]1CC[C@@H]1[C@@H]2CC[C@@]2(C)[C@H]1CC[C@]2(C)O`, for which the Potency result is “inactive”.
Still for that read-out and setting: next, `O=C(N[C@@H]1N=C(c2ccccc2F)c2cccc3c2N(CC3)C1=O)c1cc2ccccc2[nH]1`: “inactive”; `CCC(=O)C(CCN(C)C)(c1ccccc1)c1ccccc1`: “inactive”.

Another test in a line: qHTS of pediatric cancer cell lines to identify multiple opportunities for drug repurposing: Primary screen for LAN-5 cells (AID 1347100). Note: potency is the fitted concentration of half-maximal effect. The conditions noted are these: LAN-5 neuroblastoma viability, CellTiter-Glo luminescence, 48 h; series mostly up to 46 µM. A digest of the protocol: as §3
As to `O=C(N[C@@H]1N=C(c2ccccc2F)c2cccc3c2N(CC3)C1=O)c1cc2ccccc2[nH]1`, the Potency result is “inactive”.
The same measure, in the same setting: next, `CN(C)C(=O)Oc1cc(OC(=O)N(C)C)cc(C(O)CNC(C)(C)C)c1` (centres undefined): “inactive”; `Cc1nnc2n1-c1sc(CCc3ccc(CC(C)C)cc3)cc1C(c1ccccc1Cl)=NC2C` (centres undefined): 23.7 µM (active); `CCC(=O)C(CCN(C)C)(c1ccccc1)c1ccccc1`: “inactive”.

The next test in a line: qHTS of pediatric cancer cell lines to identify multiple opportunities for drug repurposing: Primary screen for BT-12 cells (AID 1347101). Note: nearly all actives have a fitted effect of over 25% in size. Note: potency is the fitted concentration of half-maximal effect. The conditions noted are these: BT-12 viability, CellTiter-Glo luminescence, 48 h; series mostly up to 57.3 µM. A digest of the protocol: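 Cells (500-1,000/well) rested 5 h, then received compounds for 48 h; metabolically active cells were measured by CellTiter-Glo luminescence. Final concentrations spanned up to 46 µM (MIPE, 11-point) or 0.59 nM-46 µM (NPC, 8-point) in primary screens, 11-point in follow-ups.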
For `O=C(N[C@@H]1N=C(c2ccccc2F)c2cccc3c2N(CC3)C1=O)c1cc2ccccc2[nH]1`, the Potency result was “inactive”.
The same measure, in the same setting: the entry for `CN(C)C(=O)Oc1cc(OC(=O)N(C)C)cc(C(O)CNC(C)(C)C)c1` (centres undefined) is “inactive”.
Still for that read-out and setting: next, `Cc1nnc2n1-c1sc(CCc3ccc(CC(C)C)cc3)cc1C(c1ccccc1Cl)=NC2C` (centres undefined): 11 µM (active).

A short description of a further test: qHTS of pediatric cancer cell lines to identify multiple opportunities for drug repurposing: Primary screen for Rh18 cells (AID 1347102). Note: nearly all actives have a fitted effect of over 65% in size. The conditions noted are these: Rh18 rhabdomyosarcoma viability, CellTiter-Glo luminescence, 48 h; series mostly up to 46 µM. In a few lines:
as §3
Consider `C[C@]12Cc3nonc3C[C@@H]1CC[C@@H]1[C@@H]2CC[C@@]2(C)[C@H]1CC[C@]2(C)O`, for which the Potency result was “inactive”.
On the same count and under the same terms, the entry for `O=C(N[C@@H]1N=C(c2ccccc2F)c2cccc3c2N(CC3)C1=O)c1cc2ccccc2[nH]1` is “inactive”; for `CN(C)C(=O)Oc1cc(OC(=O)N(C)C)cc(C(O)CNC(C)(C)C)c1` (centres undefined) it is “inactive”.

Source of the values: PubChem BioAssay (NCATS).
